# Unmarked numbers belong to inactive results. Results filed as inconclusive are left out. For some assays here: Results with a measured potency or affinity are listed apart. Activity calls are given as the source filed them. Unless noted, how the calls were made is not given here.
# Columns and labels:
# [1] = Ebola virus entry assay, green fluorescence channel
# [2] = Ebola virus entry assay, blue channel fluorescence
# [3] = Ebola virus entry assay, ratio channel
# [4] = Ebola virus entry assay, reporter ratio channel; Channel type: primary
# [5] = qHTS assay for measurement of the activity of small molecule inhibitors on Zika virus induced Caspase-3 activity in human iPSC derived neural progenitor cells (hNPCs) (AID 1224857; active means well fitted curve in the direction sought with a large enough effect; an effect the other way counts as inactive or inconclusive; further: % of control where 0% means no effect; nearly all actives have a fitted effect of over 65% in size); conditions: hNPCs ZIKV-induced caspase-3/7, Caspase-Glo luminescence, 6 h; series mostly up to 45.7 µM
# Method in brief: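 Pretreat hNPCs with compound 1 h; infect ZIKV 2 FFU/cell; 6 h 37 C, 5% CO2; Caspase-Glo 3/7, 30 min RT; luminescence; normalize to no-virus and virus-only wells.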
# [6] = Ebola virus entry assay, green channel fluorescence
# [7] = Ebola virus entry assay, blue channel (ratio component)
# [8] = qHTS assay for cell viability of HEK293 cells (AID 743288; active means well fitted curve in the direction sought with a large enough effect; an effect the other way counts as inactive or inconclusive; further: on the % scale 0 is the no-effect control and ±100 the full control effect; nearly all actives have a fitted effect of over 50% in size); conditions: ATP luminescence (CellTiter-Glo), 18 h; max response: active compounds read low
# Method in brief: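 Environmental chemicals tested in qHTS format against parental HEK293 cells; 18 h treatment, 37 C; read-out ATP luminescence (CellTiter-Glo), 30 min RT development.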
# [9] = qHTS assay for cell viability of the p53RE-bla HCT-116 cell line (AID 743292; active means well fitted curve in the direction sought with a large enough effect; an effect the other way counts as inactive or inconclusive; further: on the % scale 0 is the no-effect control and ±100 the full control effect; nearly all actives have a fitted effect of over 55% in size); conditions: p53RE-bla HCT-116 viability, ATP luminescence, 16 h; series mostly up to 95 µM
# Method in brief: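 ATP-based luminescence, 16 h compound exposure at 37 C, p53RE-bla HCT-116 cells at 4,000/well.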
# Wherever efficacy is given: 0% is about no effect.
structure (smiles),measurement,setting,value
COc1cc(CC(C)N)c(OC)cc1Br (centres undefined),efficacy,[1],80.6%
same,AC50,[2],31.6 µM (active)
same,outcome,[3],inactive
same,AC50,[4],39.8 µM (active)
same,Potency,[5],inactive
Clc1ccc(CO/N=C(\Cn2ccnc2)c2ccc(Cl)cc2Cl)c(Cl)c1,efficacy,[1],-155%
same,AC50,[2],28.2 µM (active)
same,outcome,[3],inactive
same,AC50,[4],31.6 µM (active)
same,Potency,[5],inactive
CC(C(O)c1ccccc1)N(C)C/C=C/c1ccccc1 (centres undefined),efficacy,[1],90.1%
same,AC50,[2],22.4 µM (active)
same,outcome,[3],inactive
same,AC50,[4],35.5 µM (active)
same,Potency,[5],inactive
CN1C2CCC(C)(C)C1CC(OC(=O)C(O)(c1cccs1)c1cccs1)C2 (centres undefined),efficacy,[1],75.5%
same,AC50,[2],20 µM (active)
same,AC50,[3],15.8 µM (active)
same,AC50,[4],15.8 µM (active)
same,Potency,[5],inactive
CCOC(=O)C1(c2ccccc2)CCN(CCc2ccc(N)cc2)CC1,efficacy,[1],105%
same,AC50,[2],28.2 µM (active)
same,AC50,[3],20 µM (active)
same,AC50,[4],20 µM (active)
same,Potency,[5],inactive
COc1cc(C[C@@H](C)N)c(OC)cc1C,efficacy,[1],32.9%
same,AC50,[2],35.5 µM (active)
same,outcome,[3],inactive
same,AC50,[4],35.5 µM (active)
same,Potency,[5],inactive
CCC(OC(C)=O)C(CC(C)NC)(c1ccccc1)c1ccccc1 (centres undefined),efficacy,[1],-236%
same,AC50,[2],3.98 µM (active)
same,AC50,[3],2.51 µM (active)
same,AC50,[4],2.51 µM (active)
same,Potency,[5],inactive
CCC(=O)OC1(c2ccccc2)CCN(C)CC1,efficacy,[1],69.7%
same,AC50,[2],31.6 µM (active)
same,outcome,[3],inactive
same,AC50,[4],31.6 µM (active)
same,Potency,[5],inactive
CC[C@H](O)C(C[C@H](C)N(C)C)(c1ccccc1)c1ccccc1,efficacy,[1],49.4%
same,AC50,[2],11.2 µM (active)
same,AC50,[3],8.91 µM (active)
same,AC50,[4],8.91 µM (active)
same,Potency,[5],inactive
C=CCN1CC[C@]23CCCC[C@H]2[C@H]1Cc1ccc(O)cc13,efficacy,[1],55.2%
same,AC50,[2],39.8 µM (active)
same,outcome,[3],inactive
same,AC50,[4],39.8 µM (active)
same,Potency,[5],inactive
CC(Cc1ccccc1)NCc1ccccc1Cl (centres undefined),efficacy,[1],-110%
same,AC50,[2],14.1 µM (active)
same,AC50,[3],14.1 µM (active)
same,AC50,[4],14.1 µM (active)
same,Potency,[5],inactive
CC1COC2(c3ccccc3Cl)c3cc(Cl)ccc3NC(=O)CN12 (centres undefined),efficacy,[1],68%
same,AC50,[2],28.2 µM (active)
same,AC50,[3],28.2 µM (active)
same,AC50,[4],28.2 µM (active)
same,Potency,[5],inactive
CCN(CC)CCOC(=O)C(C)(c1ccccc1)c1ccccc1,efficacy,[1],52.6%
same,AC50,[2],8.91 µM (active)
same,AC50,[3],10 µM (active)
same,AC50,[4],10 µM (active)
same,Potency,[5],inactive
CCc1ccc(C2CCNCC2)cc1,efficacy,[1],65.4%
same,AC50,[2],25.1 µM (active)
same,outcome,[3],inactive
same,AC50,[4],31.6 µM (active)
same,Potency,[5],inactive
Cc1ccc([N+](=O)[O-])[c]2c1[O][Hg]2,efficacy,[1],-177%
same,AC50,[2],1.78 µM (active)
same,AC50,[3],0.708 µM (active)
same,AC50,[4],0.708 µM (active)
same,Potency,[5],inactive
CN1[C@@H]2CC[C@H]1CC(OC(=O)c1cc(Cl)cc(Cl)c1)C2 (some centres undefined),efficacy,[1],82.4%
same,AC50,[2],25.1 µM (active)
same,AC50,[3],28.2 µM (active)
same,AC50,[4],28.2 µM (active)
same,Potency,[5],inactive
C=CC[C@]1(O)CC[C@H]2[C@@H]3CCC4=CC(=O)CCC4=C3C=C[C@@]21C,efficacy,[1],89.4%
same,AC50,[2],28.2 µM (active)
same,outcome,[3],inactive
same,AC50,[4],35.5 µM (active)
same,Potency,[5],inactive
CC(Cc1ccccc1)NCCCCl (centres undefined),efficacy,[1],66.3%
same,AC50,[2],22.4 µM (active)
same,AC50,[3],35.5 µM (active)
same,AC50,[4],35.5 µM (active)
same,Potency,[5],inactive
O=C(CCCN1CCC(n2c(=O)[nH]c3ccccc32)CC1)c1ccc(F)cc1,efficacy,[1],109%
same,AC50,[2],25.1 µM (active)
same,AC50,[3],25.1 µM (active)
same,AC50,[4],25.1 µM (active)
same,Potency,[5],inactive
O=C(N[C@H]1N=C(c2ccccc2F)c2cccc3c2N(CC3)C1=O)c1cc2ccccc2[nH]1,efficacy,[1],-43.7%
same,AC50,[2],17.8 µM (active)
same,AC50,[3],20 µM (active)
same,AC50,[4],20 µM (active)
same,Potency,[5],inactive
CCC1(c2cccc(O)c2)CCCCN(C)C1 (centres undefined),efficacy,[1],34.9%
same,AC50,[2],20 µM (active)
same,outcome,[3],inactive
same,AC50,[4],39.8 µM (active)
same,Potency,[5],inactive
CC(CC(C#N)(c1ccccc1)c1ccccc1)N(C)C (centres undefined),efficacy,[1],77.3%
same,AC50,[2],15.8 µM (active)
same,AC50,[3],14.1 µM (active)
same,AC50,[4],14.1 µM (active)
same,Potency,[5],inactive
CCOC(C(=O)OCCN(C)C)(c1ccccc1)c1ccccc1,efficacy,[1],59.7%
same,AC50,[2],22.4 µM (active)
same,AC50,[3],25.1 µM (active)
same,AC50,[4],25.1 µM (active)
same,Potency,[5],inactive
Cc1nnc2n1-c1sc(CCC(=O)N3CCOCC3)cc1C(c1ccccc1Cl)=NC2,efficacy,[1],52.3%
same,outcome,[2],inactive
same,outcome,[3],inactive
same,outcome,[4],inactive
same,Potency,[5],inactive
NC(=O)OCCCc1ccccc1,efficacy,[1],24.7%
same,outcome,[2],inactive
same,outcome,[6],inactive
same,outcome,[4],inactive
same,outcome,[7],inactive
same,Potency,[5],inactive
CCCCCCCCC(=O)NCc1ccc(O)c(OC)c1,max response,[8],-11.8%
same,outcome,[9],inactive
same,efficacy,[1],-29.4%
same,outcome,[2],inactive
same,outcome,[6],inactive
same,outcome,[4],inactive
same,outcome,[7],inactive
same,Potency,[5],inactive

# Source: PubChem BioAssay (NCATS)
